# From PubChem BioAssay
# PNC inhibitor = High Content Assay for Compounds that inhibit the Assembly of the Perinucleolar Compartment; AID 2417, 2010; PC3M PTB-GFP, PNC prevalence imaging, 16 h; hits give low values; activity change (PNC), negative = inhibition, % at 10 µM; 140,000 tested, 3.1% active;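 active = readout at or below -70, meaning at least 70% loss of cells showing the perinucleolar compartment, a nuclear body marking cancer cells; inconclusive = readout between -30 and a set limit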;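 also: plate controls were DMSO wells for no effect and camptothecin positive control wells for full effect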
#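 PC3M cells stably expressing PTB-GFP, 750–1000 cells/well, treated 16 h at 37 °C with compound (23 nl of library stock), in duplicate. After paraformaldehyde fixation and Hoechst stain, imaged at 20x; PNC prevalence scored by image analysis.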
# HPGD block = qHTS Assay for Inhibitors of HPGD (15-Hydroxyprostaglandin Dehydrogenase); purified HPGD, NADH fluorescence kinetic, PGE2 substrate; Potency, µM, for the others: at the highest dose activity change, negative = inhibition, hits mostly inhibitors; 150,000 tested, 4.3% active; AID 894, 2007; also: potency is read from the fitted curve at half-maximal effect
#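 NADH formation kinetics: reaction with 30 uM PGE2 and 1 mM NAD+ (final), 20 nM enzyme, Tris-HCl pH 8 with Tween 20, after 15 min compound preincubation at room temperature. Fluorescence change, last versus first of five reads.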
# ALDH1A1 block = qHTS Assay for Inhibitors of Aldehyde Dehydrogenase 1 (ALDH1A1); Purified ALDH1A1, NADH fluorescence, propionaldehyde substrate; Potency, µM (doses to about 75.3 µM), without a hit: at the top dose activity, negative = inhibition, actives largely listed as inhibitors; Aldehyde dehydrogenase 1A1 (Homo sapiens), P00352; 220,000 tested, 7.3% active;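 also: potency is read from the fitted curve at half-maximal effect; plate controls were no enzyme wells and a reference inhibitor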
# Target sequence (P00352 whole entry, looked up): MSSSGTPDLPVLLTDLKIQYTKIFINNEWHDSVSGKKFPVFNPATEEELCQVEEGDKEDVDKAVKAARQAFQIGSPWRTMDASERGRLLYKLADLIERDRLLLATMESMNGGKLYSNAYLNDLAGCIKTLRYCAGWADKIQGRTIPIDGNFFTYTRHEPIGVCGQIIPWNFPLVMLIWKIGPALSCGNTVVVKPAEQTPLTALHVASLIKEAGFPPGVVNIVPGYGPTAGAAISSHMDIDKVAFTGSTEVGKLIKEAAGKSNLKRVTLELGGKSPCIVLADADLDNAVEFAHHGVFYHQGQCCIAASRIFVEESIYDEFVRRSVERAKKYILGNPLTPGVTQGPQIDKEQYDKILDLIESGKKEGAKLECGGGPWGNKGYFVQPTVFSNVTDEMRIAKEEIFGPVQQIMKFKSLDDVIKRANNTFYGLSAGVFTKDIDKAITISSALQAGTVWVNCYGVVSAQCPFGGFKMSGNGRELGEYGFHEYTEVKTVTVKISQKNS
# Lamin A splicing = qHTS Assay for Modulators of Lamin A Splicing. HeLa LMNA splicing GFP/RFP minigene ratio, 48 h. 200,000 tested, 0.01% active. Potency, µM (doses to about 46.1 µM), for inactives: at the highest dose ratio change, negative = inhibition, most hits filed as inhibitors; active = well fitted inhibition curve with a large enough effect in the signal ratio, with a control signal flat, not every such curve was filed as active; inconclusive = small, poorly fitted or top-dose-only effect, or effect the other way, or a change in a side signal; the % refers to the signal ratio; also: potency is read from the fitted curve at half-maximal effect
#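 S3 HeLa cells stably expressing lamin A-EGFP splicing minigene plus DsRed2, 600 cells/well, 48 h compound exposure at 37C. Laser-scanning cytometry; analysed as GFP (500-530 nm)/RFP (575-640 nm) total intensity ratio; 0.5% DMSO vehicle.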
# ALOX12 inhib = qHTS Assay for Inhibitors of 12-hLO (12-human lipoxygenase); Polyunsaturated fatty acid lipoxygenase ALOX12 (Homo sapiens), P18054; purified 12-hLO, xylenol orange hydroperoxide absorbance; Potency, µM (doses to about 57.1 µM), for the others: top-dose activity change, negative = inhibition, actives largely listed as inhibitors; 150,000 tested, 0.12% active; active = well fitted inhibition curve with a large enough effect; inconclusive = small, poorly fitted or top-dose-only effect; also: potency is read from the fitted curve at half-maximal effect; nearly all actives have a fitted effect of over 55% in size
#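 150 nM 12hLO, 25 mM Hepes pH 7.0 + 0.01% Triton X-100; cpd preinc 15 min RT; 40 uM arachidonic acid, 30 min RT; Fe-XO 30 min; A573/A405 ratio as read-out.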
# An asterisk follows results filed as active; ? = inconclusive; · = not tested or not shown; [ ] = remark or other dose. Shown are actives, neighbours in structure and some others; about 10% of the full set was active somewhere. Unless noted, calls follow the shape of the dose curve; as a rule, active = well fitted inhibition curve with a large enough effect (not every such curve was filed as active); inconclusive = small, poorly fitted or top-dose-only effect, or another doubt; inactive = no such curve, though single readings can be large or run the other way. Unless noted, % is scaled to controls: 0 for no effect and ±100 for the full control effect.
SMILES,PNC inhibitor,HPGD block,ALDH1A1 block,Lamin A splicing,ALOX12 inhib
O=C(c1cccs1)N1CCN(c2ncccn2)CC1,44,-16%,?,8%,6%
COc1ccc(CC(=O)Nc2ccc(S(=O)(=O)NCC3CCCO3)cc2)cc1 (centres undefined),7,22µM*,10µM*,?,0%
Cc1cc(NC(=O)c2cccc(S(=O)(=O)N3CCCC3)c2)no1,?,-16%,35µM*,-12%,3%
CCOC(=O)N1CCC(NC(=O)c2sc3nc4n(c(=O)c3c2C)CCCC4)CC1,-12,1%,-3%,5%,4%
O=c1[nH]c(/C=C/c2ccccc2OC(F)F)nc2c1cnn2-c1ccccc1,10,?,?,4%,-1%
CCCCn1cc(S(=O)(=O)c2ccccc2)c(=O)c2cc(F)c(N3CCN(CCC)CC3)cc21,·,·,·,5%[46 µM],·
CCOC(=O)c1c(CC(C)C)csc1NC(C)=O,41,-4%,10%,7%,-3%
CCN(CC)C(=O)C1CCC(CNS(=O)(=O)c2cccc3cccnc23)CC1 (centres undefined),75,7.9µM*,?,-7%,3%
FC(F)(F)c1ccccc1-c1ccc2ncnc(NC3CCNCC3)c2c1,·,-7%,9%,?,7%
COc1ccccc1N1CCN(C(CNC(=O)C(=O)NCCc2ccccc2)c2cccnc2)CC1 (centres undefined),·,·,·,-12%[46 µM],·
Cc1ccc(CSc2nc3ccccc3cc2C=O)cc1,-28,5µM*,?,?,-4%
CCOc1ccc(N2C(=O)C3C4C=CC(CC4)C3C2=O)c([N+](=O)[O-])c1 (centres undefined),-10,-21%,28µM*,4%,-7%
N#CC1=C(N)C2=C(N3CCCCC3)CCCC2C1(C#N)C#N (centres undefined),-6,-1%,?,-4%,?
Cn1c(C(=O)N2CCCc3ccccc32)cc2sccc21,-8,16µM*,7.9µM*,?,-22%
COc1ccc(OC)c(NC(=O)N2CCN(Cc3nc4ccc(C)cc4o3)CC2)c1,·,·,·,2%[46 µM],·
OCCNCCO,·,-14%,?,·,-4%
CC(C)n1c(O)c(N=NC(=O)c2ccccc2NS(=O)(=O)c2cccs2)c2ccccc21,-16,-9%,-11%,-1%,-2%
O=C(O)c1ccc(N/N=C/c2cccc(F)c2)cc1,11,?,20µM*,-13%,-6%
O=C(NCc1ccco1)c1ccc(=O)oc1,-83*,·,0%,6%,2%
O=C1C(Cl)=C(NCC2CCCO2)C(=O)N1c1ccccc1 (centres undefined),8,·,5%,-5%,-12%
Cc1ccc(C)n1-c1ccc(C(=O)Nc2ccccc2)cc1,-14,16µM*,28µM*,21%,0%
O=C(CN(CC1CCCO1)C(=O)c1nsc(Cl)c1Cl)NC1CCCC1 (centres undefined),·,·,1%,19%[46 µM],·
Cc1[nH]nc2c1C(c1ccc(OC(=O)c3ccco3)cc1)C(C#N)=C(N)O2 (centres undefined),56,-13%,?,11%,2%
CCOc1ccc(NS(=O)(=O)c2cc(NC(=O)CCC(=O)c3cccs3)ccc2Cl)cc1,·,·,-8%,·,·
CN(C)c1ccc(C(=O)OCc2ccccc2)cc1,25,?,?,5%,7%
SMILES,PNC inhibitor,HPGD block,ALDH1A1 block,Lamin A splicing,ALOX12 inhib
NNC(=O)c1ccc(-c2cccc([N+](=O)[O-])c2)o1,·,·,7.1µM*,-10%[46 µM],·
CCCS(=O)(=O)c1nc(S(=O)(=O)c2ccc(C)cc2)c(N2CCCC2)s1,?,-17%,7.9µM*,9%,1%
Cc1ccc(NC(=O)NC2=NN(c3ccccc3)C(=O)/C2=C2/CCCN2C)cc1,·,·,7.1µM*,?,·
CC(C)C(=O)Nc1cccc(-c2cnc3ccccc3n2)c1,-96*,-7%,-6%,-5%,-4%
COC(=O)N1CCC2(CCCN(C(=O)Nc3ccc(OC)cc3)C2)CC1,·,1%,3%,·,-2%
CCN(CC)c1ccc(C2NCC(c3ccc([N+](=O)[O-])cc3)O2)cc1 (centres undefined),-21,-11%,0.28µM*,-4%,2%
Cc1ccc(NC(=O)c2cc(CN3CCOCC3)on2)cc1Cl,·,·,·,8%[46 µM],·
COc1ccc(-c2nc(-c3ccccc3)c(-c3cc([N+](=O)[O-])ccc3C)[nH]2)cc1OC,-10,-26%,-7%,19%,-4%
COc1ccc2nc(SCC(=O)Nc3ccccc3)[nH]c2c1,-107*,-26%,-76%,?,-19%
Cc1ccc(C(CC(=O)N2CCCC2)c2ccccc2)c(O)c1C (centres undefined),15,7.9µM*,6%,1%,-7%
COc1cc2ccccc2cc1C(=O)N1CCN(c2nc3c(C)cc(C)cc3s2)CC1,·,·,·,-6%[46 µM],·
COC(=O)c1c(CSc2cccc(C)c2)noc1C(=O)NCc1ccco1,8,11µM*,?,0%,-7%
Cc1ccccc1Nc1sc(C(=O)c2ccc(F)cc2)c(N)c1C(=O)NCCc1ccccc1,·,·,·,-16%[46 µM],·
CCOC(=O)c1cc(-c2ccccc2)n(CC(=O)Nc2cccc(OC)c2)c1C,?,-5%,9%,-3%,3%
O=C(NC(Cc1c[nH]c2ccccc12)C(=O)N/N=C/c1ccc(Cl)cc1)c1cccs1 (centres undefined),·,·,-14%,?,·
CCN(CC)c1ccc(NC(=O)CN2CCN(CC(=O)Nc3ccc(F)cc3)CC2)cc1,9,1%,-6%,-9%,-1%
CCCc1cc(-c2n[nH]c(C(=O)OCC)c2-c2cscn2)c(O)cc1O,35,3%,8.9µM*,1%,-5%
Cc1ccc(-c2nc(CSCC(=O)N3CCN(C(=O)c4ccco4)CC3)c(C)o2)cc1,13,-15%,22µM*,-8%,-3%
CCOc1ccc(C2C(C#N)=C(N)Oc3cc(C)n(Cc4ccco4)c(=O)c32)cc1OC (centres undefined),24,-6%,?,-15%,-8%
